Data published in PubChem BioAssay (NCATS).
Where “and” joins values, the source holds several entries; their conditions need not be identical. Equal values may be shown once. Results filed as inconclusive are left out. A structure can be active in one record and inactive in another. Calls of active or inactive are those of the source. Calls come from the whole dose curve; as a rule, active = well fitted cell-killing curve with a large enough effect; inconclusive = small, poorly fitted or top-dose-only effect, or effect the other way; inactive = no such curve, though single readings can be large or run the other way.

Experiment: Viability qHTS for spleen associated tyrosine kinase inhibitor (SYKi) drug resistant MV4-11 cells (AID 1963824); note: nearly all actives have a fitted effect of over 35% in size
Settings: SYKi-resistant MV4-11 viability, CellTiter-Glo, 72 h; series mostly up to 45 µM; viability, % of control: at the top concentration
Summary of the method: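 CellTiter-Glo luminescence, read 10 min after reagent addition, reports viability after a 72 hr compound exposure. Cells are an MV4-11 line made resistant to SYK inhibition, seeded at 500 per well onto compound-containing plates.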
Potency is the fitted concentration of half-maximal effect.

Row | SMILES | Potency | viability, % of control
1 | O=C(Nc1cccc(C(F)(F)F)c1)c1ccccc1NCc1ccncc1 | 9.2 µM (active) | –
2 | CCC(O)(C(=O)OCc1ccccc1NC(=O)CCC(=O)O)C(C)O (configuration not stated) | – | 93.6% (inactive)
3 | COc1ccc(NS(=O)(=O)c2sc3ccc(Cl)cc3c2C)cc1N1CCNCC1 | 14.6 µM (active) | –
4 | COc1cc(O)c2c(c1)C1(OC2=O)C(C)=CC(=O)C1O (configuration not stated) | 16.4 µM (active) | –
5 | CC(c1c[nH]c2ccccc12)C(O)C(=O)O (configuration not stated) | – | 74.5% (inactive)
6 | CCNC(=O)N1CCN(CCCC(c2ccc(F)cc2)c2ccc(F)cc2)CC1 | 18.8 µM (active) | –
7 | COc1cc(O)c2c(c1)C1=CC(O)C(O)CC1(C)OC2=O (configuration not stated) | – | 89% (inactive)
8 | C=C(CO[C@@H]1O[C@H](CO[C@@H]2OC[C@](O)(CO)[C@H]2O)[C@@H](O)[C@H](O)[C@H]1O)C1Cc2cc(C(C)=O)ccc2O1 (some centres not stated) | – | 85.9% [at 17.3 µM] (inactive)
9 | CO[C@H]1/C=C\O[C@@]2(C)Oc3c(C)c(O)c4c(O)c(c5c(nc6cc(C)ccn65)c4c3C2=O)NC(=O)/C(C)=C\C=C/[C@H](C)[C@H](O)[C@@H](C)[C@@H](O)[C@@H](C)[C@H](OC(C)=O)[C@@H]1C | 16.4 µM (active) | –
10 | Cc1ccc(C2(C(=O)N3CCC(n4nc(-c5ccccc5)oc4=O)CC3)CC2)cc1 | – | 76.7% (inactive)
11 | COC(=O)CC(O)C1OC(c2ccccc2)C(O)C1O (configuration not stated) | – | 55.5% (inactive)
12 | O=C1CCCC2=C1C1(CCCC1)N=C(Nc1nc3ccccc3o1)N2 | 3.66 µM (active) | –
13 | Cc1cc(C)c(CNC(=O)c2cc(-c3ccc(CN4CCOCC4)cc3)cc3c2cnn3C2CCCC2)c(=O)[nH]1 | inactive and 14.8 µM (active) | –
14 | CC(F)(F)CN1CCOc2c(nn(-c3ccccc3Cl)c2-c2ccc(Cl)cc2)C1=O | 20.6 µM (active) | –
15 | COc1ccc(C2OCC3C(c4cc(OC)c5c(c4)OCO5)OCC23)cc1OC (configuration not stated) | 8.93 µM (active) | –
16 | COc1cccc(CN(C(=O)CC(C)(C)C)C2CC(C(=O)N3CCNCC3)N(Cc3ccc4c(c3)OCO4)C2)c1 (configuration not stated) | 16.4 µM (active) | –

Row | SMILES | Potency | viability, % of control
17 | C[C@@H]1CC[C@]2(C(=O)O[C@@H]3O[C@H](CO)[C@@H](O)[C@H](O)[C@H]3O)CC[C@]3(C)C(=CCC4[C@@]5(C)C[C@@H](O)[C@H](O)[C@](C)(C(=O)O)C5CC[C@]43C)[C@@H]2[C@]1(C)O (some centres not stated) | – | 88% [at 17.3 µM] (inactive)
18 | CCCCCCCOc1cc2c(cc1/C(C)=C/c1ccc(C(=O)O)cc1)C(C)(C)CCS2(=O)=O | 11.6 µM (active) | –
19 | C=CCc1ccc(OC(C)Cc2ccc(OC)c(OC)c2)c(OC)c1 (configuration not stated) | 12.8 µM (active) | –
20 | CC(C)CNC(=O)/C=C/CCCCc1ccc2c(c1)OCO2 | – | 100% (inactive)
21 | Nc1ncnc2n[nH]c(Nc3ccc(F)cc3)c12 | 6.51 µM (active) | –
22 | C=C1C(=O)O[C@H](CCC)[C@H]1C(=O)O | – | 123% (inactive)
23 | C=C1CCC(OC(C)=O)C2(C)CC3(O)OC(=O)C(C)=C3CC12 (configuration not stated) | – | 79.2% (inactive)
24 | C/C=C(/C)C(=O)O[C@H]1[C@H](OC(=O)/C(C)=C\C)[C@@]23C(CC1(C)C)[C@]1(CCC4[C@@]5(C)CC[C@H](O[C@@H]6O[C@H](C(=O)O)[C@@H](O)[C@H](O[C@@H]7O[C@H](CO)[C@H](O)[C@H](O)[C@H]7O[C@@H]7O[C@@H](C)[C@H](O)[C@@H](O)[C@H]7O[C@@H]7OC[C@@H](O)[C@H](O)[C@H]7O)[C@H]6O[C@@H]6O[C@H](CO)[C@H](O)[C@H](O)[C@H]6O)C(C)(C)C5CC[C@@]4(C)[C@]1(C)C[C@H]2O)O[C@H]3O (some centres not stated) | 0.776 µM (active) | –
25 | CCn1c(-c2nonc2N)nc2cncc(C(=O)N3CC[C@H](N)C3)c21 | 8.2 µM (active) | –
26 | O=C(Nc1ccc(S(=O)(=O)Nc2nccs2)cc1)c1cc(-c2ccccc2)nc2ccccc12 | 16.4 µM (active) | –
27 | CC(=O)OC[C@@]12[C@H](O)C[C@@H](C)[C@]3(C[C@@H](c4ccoc4)OC3=O)[C@H]1C[C@H](O)C[C@]21CO1 | – | 70.7% [at 17.3 µM] (inactive)
28 | CC(C)(F)CC(NC(c1ccc(-c2ccc(S(C)(=O)=O)cc2)cc1)C(F)(F)F)C(=O)NC1(C#N)CC1 (configuration not stated) | 3.66 µM (active) | –
29 | O=c1[nH]c2ccccc2n1CCN1CCN(c2cccc(C(F)(F)F)c2)CC1 | 23.1 µM (active) | –
30 | COc1cc([C@H]2O[C@H](c3cc(OC)c4c(c3)OCO4)[C@H](C)[C@H]2C)cc(OC)c1OC | 0.893 µM (active) | –
31 | O=C(/C=C/c1cccnc1)c1ccncc1 | 6.51 µM (active) | –
32 | CO[C@H]1C[C@@H]2CC[C@@H](C)[C@@](O)(O2)C(=O)C(=O)N2CCCC[C@H]2C(=O)O[C@H]([C@H](C)C[C@@H]2CC[C@@H](OP(C)(C)=O)[C@H](OC)C2)CC(=O)[C@H](C)/C=C(\C)[C@@H](O)[C@@H](OC)C(=O)[C@H](C)C[C@H](C)/C=C/C=C/C=C/1C | 3.72 µM (active) | –
